# Sampled rows, rich in hits. Any-hit rate of the full collection: about 9.2%.
# ELG1 repair inh = qHTS screen for small molecules that inhibit ELG1-dependent DNA repair in human embryonic kidney (HEK293T) cells expressing luciferase-tagged ELG1; HEK293T ELG1-luciferase reporter, luminescence, 16 h; DNA damage induced by 5-fluorouridine; Potency, µM (titrated, usually from 46.1 µM), for the others: at the highest dose activity change, negative = inhibition, usual class: inhibitors; 2.3% of 330,000 active; also: % is scaled to controls: 0 for no effect and ±100 for the full control effect; nearly all actives have a fitted effect of over 55% in size
#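 Reporter activity after DNA damage by 5-fluorouridine is monitored. Compound-treated cells incubate 16 hr at 37 °C, then ONE-Glo is added for 30 min before luminescence reading.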
# NPC1 promoter act = qHTS Assay for NPC1 Promoter Activators | 2.4% of 320,000 active | Huh7 NPC1 promoter luciferase reporter, 24 h | AID 485313, 2010 | Potency, µM (doses to about 9.22 µM), inactives show top-dose activation, usual class: activators; also: % of control where 0% means no effect; nearly all actives have a fitted effect of over 60% in size
#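 Stable NPC1-promoter luciferase Huh7 line; cpd (DMSO) 24 h, 37 °C, 5% CO2; Amplite luciferase reagent 10 min RT; luminescence readout. qHTS format.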
# SMN2 splice up = qHTS Assay for Enhancers of SMN2 Splice Variant Expression. HEK293 SMN2-luciferase splicing reporter, luminescence, 30-36 h. 2.8% of 210,000 active. Potency, µM (highest dose often 46.1 µM), for inactives: top-dose activity change, positive = activation, hits mostly activators; also: % of control where 0% means no effect; nearly all actives have a fitted effect of over 55% in size
#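 qHTS luciferase splicing reporter: luminescence rises when SMN2 exon 7 is included in transfected HEK293 cells. Compound exposure lasted 30-36 h at 37C, with 4.5 mM final sodium butyrate as control, followed by a ONE-Glo read.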
# ELG1 genotox = qHTS screen for small molecules that induce genotoxicity in human embryonic kidney (HEK293T) cells expressing luciferase-tagged ELG1. HEK293T ELG1-luciferase reporter, luminescence, 16 h. Potency, µM (titrated, usually from 46 µM), inactives show top-dose activity change, positive = activation, most hits filed as activators. 1.3% of 330,000 active; also: % of control where 0% means no effect; nearly all actives have a fitted effect of over 60% in size
#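 HEK293T cells expressing luciferase-tagged ELG1 were treated with compound or DMSO for 16 hr at 37°C. Luciferase activity was then read after 30 min with ONE-Glo at room temperature; rising signal flags genetic stress.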
# FLuc counter = qHTS profiling assay for firefly luciferase inhibitor/activator using purifed enzyme and Km concentrations of substrates (counterscreen for miR-21 project) | 6.9% of 360,000 active | purified FLuc, Km substrates, luminescence inhibition | AID 588342, 2011 | Potency, µM (highest dose often 57.5 µM), for inactives: at the top dose activity change, negative = inhibition, usual class: inhibitors;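 also: plate controls were vehicle for no effect and reference inhibitor for full effect; nearly all actives have a fitted effect of over 55% in size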
# Target sequence (P08659 whole entry, looked up): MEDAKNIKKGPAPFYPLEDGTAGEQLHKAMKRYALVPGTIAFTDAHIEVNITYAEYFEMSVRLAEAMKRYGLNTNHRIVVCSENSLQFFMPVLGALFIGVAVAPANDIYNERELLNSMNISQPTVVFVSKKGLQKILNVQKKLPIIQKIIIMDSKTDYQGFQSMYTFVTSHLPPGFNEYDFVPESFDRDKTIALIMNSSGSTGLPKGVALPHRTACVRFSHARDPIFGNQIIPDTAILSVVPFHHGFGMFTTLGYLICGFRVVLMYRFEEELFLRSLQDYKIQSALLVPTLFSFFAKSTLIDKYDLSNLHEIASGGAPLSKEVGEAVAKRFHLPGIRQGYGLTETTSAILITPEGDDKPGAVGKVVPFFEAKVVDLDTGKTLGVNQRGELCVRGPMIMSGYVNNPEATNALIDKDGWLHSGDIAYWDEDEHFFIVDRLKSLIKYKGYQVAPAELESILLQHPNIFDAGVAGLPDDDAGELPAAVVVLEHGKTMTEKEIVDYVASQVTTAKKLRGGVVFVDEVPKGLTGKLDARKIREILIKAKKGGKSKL
#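 Purified P. pyralis luciferase (10nM final) with 10uM D-luciferin and 10uM ATP (Km levels) in 50mM Tris acetate pH 7.5, 10mM Mg acetate, 0.01% Tween-20, 0.05% BSA; qHTS 6-point titration, ~60 µM downward; luminescence read.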
# Rab9 promoter act = qHTS Assay for Rab9 Promoter Activators; Huh7 Rab9 promoter-luciferase reporter, luminescence, 24 h; Potency, µM (doses to about 9.22 µM), inactives show at the top dose activation, negative = inhibition, usual class: activators; 2.8% of 320,000 active; AID 485297, 2010; also: % of control where 0% means no effect; nearly all actives have a fitted effect of over 60% in size
#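 Quantitative HTS format; Huh7 Rab9-luciferase reporter cells (1500/well) receive compound 2 h post-plating, incubate 24 h at 37 °C, then get luciferase reagent for 10 min before luminescence reading.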
# * hit, by the source's call; ? = inconclusive; / = no result shown; [ ] = remark or other dose. Calls follow the shape of the dose curve; as a rule, active = well fitted curve in the direction sought with a large enough effect; inconclusive = small, poorly fitted or top-dose-only effect, or another doubt; inactive = no such curve, though single readings can be large; an effect the other way counts as inactive or inconclusive. Potency is read from the fitted curve at half-maximal effect.
SMILES,ELG1 repair inh,NPC1 promoter act,SMN2 splice up,ELG1 genotox,FLuc counter,Rab9 promoter act
COC(=O)c1sccc1-c1ccc(C(N)=O)o1,-18%,0%,6%,1%,-3%,-13%
O=C(NN=C1CCCCCC1)c1cc2ccccc2cc1O,6%,-4%,/,7%,17µM*,7%
CC(C)(C)CC(=O)Nc1nnc(CCc2ccccc2)s1,?,3.2µM*,/,?,?,3.2µM*
COc1ccc(C(=O)Nc2cccc(-c3nnc(-c4ccco4)o3)c2)cc1,21µM*,19%,-12%,-9%,19µM*,8%
Cc1nc2ccccc2c(=O)n1/N=C/c1cccs1,?,12%,8%,1%,-17%,?
C=CCN1c2ccccc2[C@]23C[C@@H](C(=O)OC)N(S(=O)(=O)c4cccs4)C2=NC(C(=O)OC)=C(C(=O)OC)[C@H]13,/,/,5%[9.22 µM],/,/,/
Cc1cc(N/N=C/c2ccccc2Cl)nc(NCc2ccccc2)n1,?,-2%,-31%,-7%,7.6µM*,-5%
COc1cc(OC)cc(C(=O)NC(C(=O)Nc2ccc3c(c2)CCC3)C(C)C)c1 (stereo not given),7.3µM*,0%,/,-3%,10%,-4%
CCOc1ccc(NC(=O)COc2ccc(-n3cnnn3)cc2)cc1,?,-9%,/,-2%,6%,2%
CCc1cc(C(=O)NNC(=S)NCc2ccccc2)cs1,18%,-3%,-15%,1%,-13%,0%
O=C(Nc1cccnc1)Nc1ccccn1,6%,3%,-4%,4%,-15%,3%
Cc1ccc(NC(=O)CN2C(=O)COc3ccc(S(=O)(=O)N4CCCCCC4)cc32)cc1Cl,/,/,/,/,-13%,/
CCOc1ccc(C(=O)NCCS(=O)(=O)N2CCN(c3ccccc3F)CC2)cc1OCC,/,/,/,/,-3%,/
Nc1nc(-c2ccc3ccccc3c2)cs1,?,3.2µM*,11µM*,4.6µM*,3.8µM*,0.79µM*
Cc1c(-c2ccccc2)oc2c(C(=O)N3CCN(c4ccc([N+](=O)[O-])cc4)CC3)cccc2c1=O,3.3µM*,15%,-32%,-4%,-3%,0%
Cn1c(=O)c2c(nc(N3CCCCC3)n2CCSc2nc3ccccc3s2)n(C)c1=O,-23%,-8%,-13%,-7%,-1%,2%
Cc1ccc(-c2nn3c(C)nnc3s2)cc1NC(=O)CSc1ccc(Cl)cc1,21µM*,-3%,-26%,1%,-3%,-3%
O=C(Cn1nc(C(F)(F)F)c2c1CCCC2)Nc1ccc(Br)cc1,/,/,/,/,-10%,/
CCCCC(=O)Nc1cc2nn(-c3ccc(OCC)cc3)nc2cc1C,/,/,6%,/,-1%,/
CC(C)C(C(=O)NCC1CCCO1)N(C(=O)CNS(=O)(=O)c1ccccc1)c1ccc(F)cc1 (stereo not given),9%,1%,/,-2%,2%,-5%
CCS(=O)(=O)c1ccc2oc(Nc3ccccc3C)nc2c1,?,3.5µM*,?,?,13µM*,3.5µM*
CCOC(=O)c1oc2ccccc2c1N,?,-22%,8%,6%,-8%,5%
CCOC(=O)c1c(NC(=O)C(C)Sc2cn(CCNC(=O)c3c(F)cccc3F)c3ccccc23)sc2c1CCC2 (stereo not given),/,/,-3%,/,3%,/
Cc1nc2cc(-c3ccsc3-n3c(C)ccc3C)[nH]n2c(=O)c1Cl,3%,0%,-11%,-9%,1%,-2%
COc1ccc(NC(=O)CCSc2ccc(C)cc2)cc1,7%,-1%,-5%,0%,3%,-5%
SMILES,ELG1 repair inh,NPC1 promoter act,SMN2 splice up,ELG1 genotox,FLuc counter,Rab9 promoter act
Cn1c(C(=O)Nc2ccccc2)cc2sccc21,?,?,?,?,13µM*,?
CC1CCCCC12NC(=O)N(CC(=O)c1ccc3c(c1)OCO3)C2=O (stereo not given),26%,11%,/,1%,-15%,6%
O=C(O)/C=C\C(=O)Nc1ccccn1,/,/,-12%[9.22 µM],/,/,/
CCOC(=O)c1[nH]c(C)c(C(=O)Nc2ccccc2F)c1C,?,-26%,5µM*,?,?,-7%
COc1ccc(C)cc1NC(=O)c1sc2ncnc(N3CCN(c4ccccn4)CC3)c2c1C,6.5µM*,-4%,/,-25%,-5%,-8%
COc1ccccc1NC(=S)N(Cc1ccco1)Cc1cc2cc(C)c(C)cc2[nH]c1=O,?,-21%,-25%,7%,7%,-20%
Cc1cccnc1NC(=O)COc1ccc2c(c1)CCC2,?,?,/,9.2µM*,17µM*,?
O=C(OCC(=O)N1CCOCC1)c1ccc(F)cc1Cl,?,13%,/,15%,-17%,19%
Cc1sc2ncn(CC(=O)NCCCN3CC(C)CC(C)C3)c(=O)c2c1S(=O)(=O)N1CC(C)CC(C)C1 (stereo not given),14%,-4%,/,1%,0%,0%
c1ccc2c(CCNc3ncnc4nc[nH]c34)c[nH]c2c1,6.5µM*,-15%,-32%,-6%,?,-13%
COc1ccc2[nH]c(=O)c(CN(C(=O)c3cccc(Cl)c3)c3ccccc3C)cc2c1,/,/,-1%,/,-10%,/
C=CCN=C1NN=C(c2cc(C)n(CCOC)c2C)CS1,?,-16%,-73%,-8%,0.38µM*,-21%
CSc1nsc(SC)c1C(=O)Nc1ccc(C(C)(C)C)cc1,18µM*,16%,/,0%,11µM*,13%
O=C(Nc1cccc(F)c1)c1ccccc1,?,?,2%,9%,?,?
O=C(Nc1ncccc1Cl)c1ccc2c(c1)OCCO2,?,3.2µM*,10µM*,5.2µM*,13µM*,2.5µM*
Cc1oc2c(c1C(=O)O)C(=O)c1ccccc1C2=O,8.2µM*,14%,-13%,-3%,-6%,?
O=C(Nc1ccc2c(c1)OCCO2)c1cccs1,?,2.8µM*,6.3µM*,16µM*,5.4µM*,1.6µM*
O=C(CCCCCn1c(=O)[nH]c2ccccc2c1=O)NCCc1ccccc1,/,/,/,/,1%,/
O=[N+]([O-])c1ccc(/C=N/Nc2nc(-c3ccccc3)c3cc(Br)ccc3n2)o1,-14%,-4%,-26%,3%,-4%,11%
COc1ccc(/C=N/n2c(N)nc3ccccc32)cc1OC,?,?,29%,17%,5.4µM*,26%
Cc1ccc(OCc2csc(N)n2)cc1,?,?,13µM*,?,24µM*,4µM*
Cc1ccc2c(c1)c1nc3ccccc3nc1n2C,?,2%,/,?,6.7µM*,3%
NC(=O)CSc1nc(N)c2c3c(sc2n1)CCCCC3,?,20%,5%,?,8.5µM*,20%
